Measurements reported in PubChem BioAssay AID765 (NMMLSC, 2007).

The molecules below were run against N-formyl peptide receptor 2 (Homo sapiens) (UniProt P25090) (assay: FPRL1 fluorescent ligand binding inhibitors, cell-based, flow cytometry, single concentration (AID 765)). Conditions: FPRL1-expressing cells, hits give high values; at 5.1 µM unless noted; in the data active means inhibition above about 31%; inactive means the rest.
N-formyl peptide receptor 2 (Homo sapiens), sequence (P25090 whole entry, looked up): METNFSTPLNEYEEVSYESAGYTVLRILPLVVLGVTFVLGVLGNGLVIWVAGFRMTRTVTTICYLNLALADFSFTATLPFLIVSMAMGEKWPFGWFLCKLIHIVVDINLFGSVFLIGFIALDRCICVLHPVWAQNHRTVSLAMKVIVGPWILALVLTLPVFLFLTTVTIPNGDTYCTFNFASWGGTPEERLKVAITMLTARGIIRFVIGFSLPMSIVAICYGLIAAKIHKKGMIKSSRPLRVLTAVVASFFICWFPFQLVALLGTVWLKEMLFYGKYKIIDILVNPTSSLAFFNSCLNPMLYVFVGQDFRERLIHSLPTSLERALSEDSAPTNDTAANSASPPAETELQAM

inhibition, inactive:
COc1cccc(-c2cc(C(F)(F)F)nc(N3CCN(C)CC3)n2)c1 -18% [at 6.3 µM]
CCN1CCN(c2nc(-c3ccc(Cl)cc3)cc(C(F)(F)F)n2)CC1 -7.7% [at 6 µM]
COc1ccc(-c2cc(C(F)(F)F)nc(N3CCN(c4ccc(F)cc4)CC3)n2)cc1OC 5.4% [at 4.8 µM]
CC(C)(C)OC(=O)N1CCN(c2nc(-c3ccccc3Cl)c3cc(Br)ccc3n2)CC1 -9.1% [at 4.4 µM]
COc1ccc(-c2cn3cccnc3n2)cc1NC(=O)c1ccc(C(C)(C)C)cc1 -1% [at 5.6 µM]
COc1cccc(-c2cc(C(F)(F)F)nc(N3CCN(C(c4ccccc4)c4ccccc4)CC3)n2)c1 -3.9% [at 4.4 µM]
COc1ccc(-c2cc(C(F)(F)F)nc(N3CCN(c4ccccc4)CC3)n2)cc1OC -5% [at 5 µM]
Clc1cccc(-c2nc(N3CCN(c4ccccc4)CC3)nc3c2COc2ccccc2-3)c1 -0.8% [at 4.9 µM]
O=C(O)/C=C\C(=O)N1CCN(c2nc(-c3ccccc3)c3cc(Br)ccc3n2)CC1 15.8% [at 4.8 µM]
COc1ccc(-c2cn3cccnc3n2)cc1NC(=O)c1ccc(F)c(F)c1 -13.5% [at 5.8 µM]
O=C(C1CCCCC1)N1CCN(c2nc(-c3ccccc3Cl)c3cc(Br)ccc3n2)CC1 -6.3% [at 4.3 µM]
CCOC(=O)N1CCN(c2nc(-c3ccc(Cl)cc3)cc(C(F)(F)F)n2)CC1 -12% [at 5.4 µM]
